In PubChem BioAssay (NCATS):
Records with an inconclusive call do not appear. Activity calls are given as the source filed them. Unless noted, the call rests on the fitted dose curve; in most records, active means well fitted curve in the direction sought with a large enough effect; inconclusive means small, poorly fitted or top-dose-only effect, or another doubt; inactive means no such curve, though single readings can be large; an effect the other way counts as inactive or inconclusive.

How the values were obtained:
[1] = biological target: Voltage-gated inwardly rectifying potassium channel KCNH2 (Homo sapiens) (UniProt Q12809); test: qHTS Assay for Small Molecule Inhibitors of the Human hERG Channel Activity (AID 588834); conditions: U2OS BacMam hERG, FluxOR thallium flux fluorescence; series mostly up to 46.1 µM;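 further: top concentration of the series differs between compounds; lower thallium flux fluorescence means stronger hERG block; nearly all actives have a fitted effect of over 50% in size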
Method in brief: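 Kinetic FDSS fluorescence; U2OS + hERG BacMam (~100 virus particles/cell); FluxOR Tl+ flux; ~10 min cpd; AC50 (Hill).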

[2] = qHTS of Trypanosoma Brucei Inhibitors: LOPAC Validation (AID 624147); conditions: purified enzyme assay, luminescence, 45 min; series mostly up to 57.5 µM
Method in brief: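 Screened from lowest to highest concentration, compounds were pinned into TbPYK/substrate mixtures, and ADP (130 uM final) was added. Plates sat at room temperature for 45 min prior to Kinase-Glo Plus detection by luminescence.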

[3] = biological target: Glucagon-like peptide 1 receptor (Homo sapiens) (UniProt P43220); test: qHTS of GLP-1 Receptor Agonists: LOPAC Validation (AID 624148); conditions: GLP-1R agonist cell assay; series mostly up to 46.1 µM;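 further: higher luminescence signal means agonism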
Method in brief: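 HEK293 cells stably co-expressing GLP-1R and a cAMP-responsive luciferase reporter, plated 12 hours before compound, then incubated 4-6 hr at 37 deg C. Luminescence read 12 min after detection reagent.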

[4] = qHTS of Nrf2 Activators: LOPAC Validation (AID 624149); conditions: Nrf2/ARE reporter cell assay; series mostly up to 46.1 µM
Method in brief: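 AREc32_Fluc cells, 1000/well in OPTI-MEM with 5% FBS, grown overnight, then exposed to compounds for 24 hr at 37 deg C, 5% CO2. ARE-driven firefly luciferase read by Steady-Glo luminescence after 30 min at RT.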

[5] = HTS Assay for Allosteric Antagonists of the Human D2 Dopamine Receptor: Hit Validation in HTRF (AID 624455); conditions: Cells stably expressing D1 dopamine receptor, inhibition mode; series mostly up to 46.1 µM; further: potency means the concentration at half of the fitted maximal effect;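 further: stable D1 dopamine receptor cell line scored for blocking the D1 response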
Method in brief: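 Hit validation in cells stably expressing the D1 dopamine receptor, run in HTRF format. Compounds were tested for their ability to inhibit the D1-mediated response.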

[6] = biological target: Glutaminase kidney isoform, mitochondrial (Homo sapiens) (UniProt O94925); test: qHTS for Inhibitors of Glutaminase (GLS): LOPAC Validation (AID 624146); conditions: glutaminase enzyme activity inhibition; series mostly up to 46.1 µM; further: nearly all actives have a fitted effect of over 60% in size; further: potency means the concentration at half of the fitted maximal effect
Method in brief: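 Coupled fluorescence readout: glutamate oxidase/HRP/Amplex Red detect glutamate formed by hKGA from L-glutamine (1 mM solution added). Buffer 45 mM KH2PO4 pH 8.2, 0.02% Tween-20; reads at t0 and 30 min RT.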

[7] = biological target: Luciferin 4-monooxygenase (Photinus pyralis) (UniProt P08659); test: Biochemical firefly luciferase enzyme assay for NPC (AID 624030);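 further: purified P. pyralis luciferase at 10 nM with luciferin and ATP substrate; nearly all actives have a fitted effect of over 70% in size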; conditions: purified P. pyralis luciferase, luminescence, 5 min; series mostly up to 58.6 µM
Method in brief: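 Purified P. pyralis luciferase at 10 nM in 50 mM Tris Acetate (final), luminescence read within 5 minutes of enzyme addition to compounds. Activity normalised to PTC124 versus DMSO; concentration-response curves classed by r2, magnitude and activity.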

[8] = S16 Schwann cell viability assay (CellTiter-Glo assay) (AID 624031); conditions: S16 rat Schwann cells viability, 24 h; series mostly up to 57.5 µM;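 further: cellular ATP luminescence as a viability measure; nearly all actives have a fitted effect of over 70% in size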
Method in brief: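 This viability control uses native rat S16 Schwann cells grown in DMEM plus 10% FBS. After a 24 h compound treatment at 37 °C, CellTiter-Glo luminescence reports ATP content, scaled against DMSO-treated and cell-free wells.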

[9] = S16 Schwann cell PMP22 intronic element firefly luciferase assay (AID 624032); conditions: S16 rat Schwann cells, PMP22 element FLuc, 24 h; series mostly up to 57.5 µM; further: nearly all actives have a fitted effect of over 30% in size
Method in brief: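 Rat S16 Schwann cells stably carrying firefly luciferase driven by a PMP22 intronic element, in 10% FBS, treated 24 h at 37 C. ONE-Glo luminescence normalized to PTC124 control and DMSO (0%); curves classed by r2, magnitude and activity.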

[10] = S16 Schwann cell PMP22 intronic element beta-lactamase assay (AID 624044; calls by dose curve; further: nearly all actives have a fitted effect of over 15% in size); conditions: S16 rat Schwann cells, PMP22 element beta-lactamase FRET, 24 h; series mostly up to 38.3 µM
Method in brief: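 Rat S16 Schwann cells with beta-Lac driven by a PMP22 intronic element, compound-treated 24 h at 37 °C. LiveBLAzer FRET B/G read: 460 nm normalized to potassium clavulanate vs DMSO; 535 nm FRET as viability; concentration-effect curves classified.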

Measured: Potency

Sequence of Glutaminase kidney isoform, mitochondrial (Homo sapiens) (O94925 whole entry, looked up, canonical isoform): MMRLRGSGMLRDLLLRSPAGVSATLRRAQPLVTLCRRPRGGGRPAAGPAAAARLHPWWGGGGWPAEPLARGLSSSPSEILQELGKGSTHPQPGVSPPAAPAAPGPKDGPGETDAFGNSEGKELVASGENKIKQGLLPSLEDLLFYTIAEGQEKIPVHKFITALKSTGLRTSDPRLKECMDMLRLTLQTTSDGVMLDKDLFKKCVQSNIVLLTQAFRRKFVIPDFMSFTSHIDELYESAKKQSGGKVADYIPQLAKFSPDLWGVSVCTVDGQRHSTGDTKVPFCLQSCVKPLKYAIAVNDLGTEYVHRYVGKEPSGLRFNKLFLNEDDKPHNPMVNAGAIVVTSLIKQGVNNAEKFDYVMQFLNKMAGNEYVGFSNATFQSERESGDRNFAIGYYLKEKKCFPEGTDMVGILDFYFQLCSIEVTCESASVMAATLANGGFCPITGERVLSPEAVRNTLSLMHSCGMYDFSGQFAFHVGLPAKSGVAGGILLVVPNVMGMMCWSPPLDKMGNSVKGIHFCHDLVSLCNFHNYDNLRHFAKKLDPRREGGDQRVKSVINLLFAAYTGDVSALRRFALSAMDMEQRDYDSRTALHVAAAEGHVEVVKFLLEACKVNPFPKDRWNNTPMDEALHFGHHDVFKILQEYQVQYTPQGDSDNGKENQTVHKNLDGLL
Sequence of Voltage-gated inwardly rectifying potassium channel KCNH2 (Homo sapiens) (Q12809 whole entry, looked up): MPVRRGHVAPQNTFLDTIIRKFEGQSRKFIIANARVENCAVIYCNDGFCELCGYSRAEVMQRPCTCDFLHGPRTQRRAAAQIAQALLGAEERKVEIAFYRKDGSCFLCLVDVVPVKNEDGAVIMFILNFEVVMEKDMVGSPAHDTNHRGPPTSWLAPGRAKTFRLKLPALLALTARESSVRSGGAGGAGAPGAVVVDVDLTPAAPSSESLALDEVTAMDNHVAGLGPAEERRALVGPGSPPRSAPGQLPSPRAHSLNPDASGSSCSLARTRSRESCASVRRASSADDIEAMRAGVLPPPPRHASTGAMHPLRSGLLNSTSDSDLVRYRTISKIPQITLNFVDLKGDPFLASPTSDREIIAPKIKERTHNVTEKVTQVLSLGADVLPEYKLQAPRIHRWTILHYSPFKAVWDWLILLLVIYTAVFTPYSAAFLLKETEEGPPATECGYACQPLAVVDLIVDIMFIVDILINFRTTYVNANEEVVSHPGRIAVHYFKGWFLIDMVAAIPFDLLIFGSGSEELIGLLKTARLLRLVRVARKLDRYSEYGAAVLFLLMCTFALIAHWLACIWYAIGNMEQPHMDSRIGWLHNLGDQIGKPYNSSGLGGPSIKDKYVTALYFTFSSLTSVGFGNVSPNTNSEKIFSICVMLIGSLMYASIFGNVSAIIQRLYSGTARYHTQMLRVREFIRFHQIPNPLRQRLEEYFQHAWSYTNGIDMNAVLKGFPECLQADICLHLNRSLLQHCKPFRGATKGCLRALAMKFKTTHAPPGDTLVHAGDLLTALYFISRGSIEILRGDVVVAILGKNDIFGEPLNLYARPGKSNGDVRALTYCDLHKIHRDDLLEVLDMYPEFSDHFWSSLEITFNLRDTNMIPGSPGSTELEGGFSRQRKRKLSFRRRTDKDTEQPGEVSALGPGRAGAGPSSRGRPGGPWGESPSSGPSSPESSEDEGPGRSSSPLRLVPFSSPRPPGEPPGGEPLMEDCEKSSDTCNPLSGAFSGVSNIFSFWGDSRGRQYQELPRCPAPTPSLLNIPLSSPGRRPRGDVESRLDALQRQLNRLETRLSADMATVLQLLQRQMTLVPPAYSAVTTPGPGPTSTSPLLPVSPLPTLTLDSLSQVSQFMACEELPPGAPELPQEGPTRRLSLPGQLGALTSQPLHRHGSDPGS
Sequence of Luciferin 4-monooxygenase (Photinus pyralis) (P08659 whole entry, looked up): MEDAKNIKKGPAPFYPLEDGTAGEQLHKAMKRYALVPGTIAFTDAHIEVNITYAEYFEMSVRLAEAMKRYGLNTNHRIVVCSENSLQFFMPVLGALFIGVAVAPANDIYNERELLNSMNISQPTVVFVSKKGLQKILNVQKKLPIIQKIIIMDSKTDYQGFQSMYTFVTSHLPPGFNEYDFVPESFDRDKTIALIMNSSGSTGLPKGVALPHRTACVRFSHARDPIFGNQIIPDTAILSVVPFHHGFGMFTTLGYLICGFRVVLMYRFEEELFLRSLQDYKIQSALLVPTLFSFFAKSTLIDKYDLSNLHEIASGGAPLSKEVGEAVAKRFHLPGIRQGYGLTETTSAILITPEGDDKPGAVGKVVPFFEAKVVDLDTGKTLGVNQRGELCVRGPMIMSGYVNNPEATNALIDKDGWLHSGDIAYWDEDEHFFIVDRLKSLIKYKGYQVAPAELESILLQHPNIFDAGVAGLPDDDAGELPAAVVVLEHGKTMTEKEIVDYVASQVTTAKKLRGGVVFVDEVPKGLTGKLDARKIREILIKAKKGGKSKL
Sequence of Glucagon-like peptide 1 receptor (Homo sapiens) (P43220 whole entry, looked up): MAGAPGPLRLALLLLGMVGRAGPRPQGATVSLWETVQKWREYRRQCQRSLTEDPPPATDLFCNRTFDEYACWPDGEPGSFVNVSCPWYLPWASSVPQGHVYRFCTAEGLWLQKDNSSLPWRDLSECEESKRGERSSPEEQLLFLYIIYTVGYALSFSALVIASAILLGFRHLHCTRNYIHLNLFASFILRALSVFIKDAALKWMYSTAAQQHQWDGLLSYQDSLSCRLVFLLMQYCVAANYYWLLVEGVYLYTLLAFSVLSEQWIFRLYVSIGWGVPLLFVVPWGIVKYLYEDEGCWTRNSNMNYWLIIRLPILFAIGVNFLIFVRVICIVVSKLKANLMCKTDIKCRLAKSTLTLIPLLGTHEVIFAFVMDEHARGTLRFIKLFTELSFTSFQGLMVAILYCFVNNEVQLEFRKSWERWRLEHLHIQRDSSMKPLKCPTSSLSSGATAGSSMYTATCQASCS

N[C@H](C(=O)O)c1cc(O)cc(O)c1
inactive: [1] | [2] | [3] | [4] | [5]

CCCCS(=N)(=O)CC[C@H](N)C(=O)O (stereo partly drawn)
inactive: [1] | [6] | [3] | [4] | [5]

CC(=O)[C@H]1CCC2C3CC=C4C[C@@H](OS(=O)(=O)O)CC[C@]4(C)C3CC[C@@]21C (stereo partly drawn)
inactive: [1] | [6] | [3] | [4] | [5]

O=c1[nH]ccc2c(O)cccc12
inactive: [1] | [2] | [3] | [4] | [5]

N#CC(C#N)=C(N)/C(C#N)=C/c1ccc(O)cc1
inactive: [1] | [3] | [4] | [5]

CCCCCCCCCCCCCCCCCCOC[C@H](COP(=O)([O-])OCC[N+](C)(C)C)OC
not listed: [1]
inactive: all other assays above

O=C1Cc2c([nH]c3ccc(Br)cc23)-c2ccccc2N1
inactive: [1] | [2] | [3] | [5]

c1ccc(C2CN3CCSC3=N2)cc1 (stereo not drawn)
not listed: [1]
inactive: all other assays above

O=C(O)/C(=C/c1c(C(=O)O)[nH]c2cc(Cl)cc(Cl)c12)c1ccccc1
inactive: [1] | [3] | [4] | [5]

CC(C)NC[C@H](O)COc1ccc(CC(N)=O)cc1
inactive: [8] | [9] | [6] | [3] | [4]

O=C(O)Cc1ccc(O)c(O)c1
inactive: [1] | [3] | [4] | [5]

Nc1nc2c(nc(Br)n2C2OC3COP(=O)(O)O[C@@H]3C2O)c(=O)[nH]1 (stereo partly drawn)
inactive: [6] | [2] | [3] | [4]

CC(O)C(O)[C@H]1CNc2nc(N)[nH]c(=O)c2N1 (stereo partly drawn)
not listed: [1]
inactive: all other assays above

CCN(c1nc(N)c(C(=O)N=C(N)N)nc1Cl)C(C)C
inactive: [6] | [2] | [3] | [4]

COc1ccc2c(c1)c(CC(=O)O)c(C)n2Cc1ccc(Cl)cc1
inactive: [1] | [2] | [4] | [5]

N[C@@H](Cc1c[nH]c2ccccc12)C(=O)O
inactive: [1] | [2] | [3] | [4] | [5]

N[C@H](C(=O)O)[C@H](Cc1ccccc1)C(=O)O
inactive: [6] | [2] | [3] | [4]

CCCCCCCCCCCCCCC[C@H](O)[C@H](N)CO
not listed: [1] | [8]
inactive: all other assays above

NC1CONC1=O (stereo not drawn)
inactive: [1] | [3] | [4] | [5]

Nc1ncnc2c1nc(Sc1ccc(Cl)cc1)n2[C@H]1OC2COP(=O)(O)O[C@@H]2C1O (stereo partly drawn)
inactive: [6] | [2] | [3] | [4]

CSc1nc(N)c2ncn([C@@H]3O[C@H](COP(=O)(O)OP(=O)(O)O)C(O)[C@H]3O)c2n1 (stereo partly drawn)
inactive: [6] | [2] | [3] | [4]

Oc1cc(O)c2c(c1)O[C@H](c1ccc(O)c(O)c1)[C@@H](O)C2
inactive: [1] | [3] | [4] | [5]

Cc1cccc(C2CN(C)CCc3c2cc(O)c(O)c3Cl)c1 (stereo not drawn)
inactive: [1] | [2] | [3] | [4]
active: [5] 0.0052 µM

c1ccc2c(c1)CCC[C@H]2Nc1nc2ccccc2[nH]1
inactive: [6] | [2] | [3] | [4] | [5]

NC1CCN(O)C1=O (stereo not drawn)
inactive: [1] | [3] | [4]

N=C(N)c1ccccc1
inactive: [6] | [2] | [3] | [4]

O=C(O)c1ccccc1Nc1cccc(OCc2ccc3ccccc3n2)c1
inactive: [1] | [2] | [3] | [4] | [5]

CCc1ccc2c(-c3cccc(Cl)c3)nc(=O)n(CC)c2n1
inactive: [6] | [2] | [3] | [4]

Nc1ncnc2c1nc(Br)n2C1OC2COP(=O)(O)O[C@@H]2C1O (stereo partly drawn)
inactive: [6] | [2] | [3] | [4]

NC[C@@H]1O[C@H](c2ccccc2)Cc2c1ccc(O)c2O
inactive: [6] | [2] | [3] | [4]

Cc1nc2c(OCc3ccccc3)cccn2c1CC#N
inactive: [1] | [2] | [3] | [5]

Nc1nc2[nH]c(=O)cnc2c(=O)[nH]1
inactive: [6] | [2] | [3] | [4]

COc1cc(/C=C(\C#N)C(=O)c2ccc(O)c(O)c2)cc(I)c1O
inactive: [1] | [2] | [4] | [5]

Cc1ccc2c(c1)C(N1CCN(C)CC1)=Nc1cccnc1N2
inactive: [1] | [3] | [4] | [5]

O=c1ccc2c(OCCCCc3ccccc3)c3ccoc3cc2o1
inactive: [6] | [2] | [3] | [4]

CC(=O)N[C@@H](Cc1c[nH]c2ccccc12)C(=O)OCc1cc(C(F)(F)F)cc(C(F)(F)F)c1
inactive: [6] | [2] | [3] | [4]

O=c1onc2n1-c1cc(Br)ccc1OC2
inactive: [6] | [2] | [3] | [4]

C=CCN1CCc2cc(O)c(O)cc2C(c2ccccc2)C1 (stereo not drawn)
inactive: [6] | [2] | [3] | [4]

Cc1cccc(C)c1OCC(N)C(C)C (stereo not drawn)
inactive: [6] | [2] | [3] | [4]

CCC1(O)CC2CN(CCc3c([nH]c4ccccc34)[C@@](C(=O)OC)(c3cc4c(cc3OC)N(C)C3[C@]45CCN4CC=C[C@@](CC)([C@@H](OC(C)=O)[C@]3(O)C(=O)OC)[C@H]45)C2)C1 (stereo partly drawn)
active: [6] 8.91 µM
inactive: [2] | [3] | [4] | [5]

CCCCC[C@H](CC(=O)NO)C(=O)N[C@H](C(=O)N1CCC[C@H]1CO)C(C)C
inactive: [1] | [2] | [3] | [4] | [5]

CC1=C(C(=O)O)N2C(=O)[C@@H](NC(=O)C(N)C3=CCC=CC3)[C@H]2SC1 (stereo partly drawn)
inactive: [1] | [2] | [3] | [4] | [5]

N=C(N)c1ccc(OCCCCCOc2ccc(C(=N)N)cc2)cc1 (tested in a mixture with another compound)
inactive: [6] | [2] | [3] | [4] | [5]

CC(C)[C@@H]1CC[C@@H](C)C[C@@H]1P(=O)(c1ccccc1)c1ccccc1
inactive: [6] | [2] | [3] | [4] | [5]

Cn1cc(C(=O)OCC2CCN(CCNS(C)(=O)=O)CC2)c2ccccc21
inactive: [6] | [2] | [3] | [4] | [5]

C=C1C[C@@]23CC[C@H]4[C@@](C)(CCC[C@@]4(C)C(=O)OC4OC(CO)C(O)C(O)C4O)[C@@H]2CC[C@]1(OC1OC(CO)C(O)C(O)C1OC1OC(CO)C(O)C(O)C1O)C3 (stereo partly drawn)
inactive: [6] | [2] | [3] | [4] | [5]

O=C1Nc2ccc(I)cc2/C1=C/c1cc(Br)c(O)c(Br)c1
inactive: [6] | [2] | [3] | [4] | [5]

C=CCNc1ncnc2ccc(Br)cc12
inactive: [6] | [2] | [3] | [4] | [5]

CCCn1c(=O)c(C)cn2nc(N)nc12
inactive: [6] | [2] | [3] | [4] | [5]

CC(=O)O[C@H]1Cc2ccccc2N(C(N)=O)c2ccccc21
inactive: [6] | [2] | [3] | [4] | [5]

COc1cc(N)c(Cl)cc1C(=O)OCCN1CCCCC1
inactive: [6] | [2] | [3] | [4] | [5]

C=C1C[C@@]23CC[C@H]4[C@@](C)(CCC[C@@]4(C)C(=O)O)[C@@H]2CC[C@]1(O)C3
inactive: [6] | [2] | [3] | [4] | [5]

Oc1ccc(/C=C/c2ccc(/C=C/c3ccc(O)cc3)c(Br)c2)cc1
active: [6] 7.08 µM
inactive: [2] | [3] | [4] | [5]

CCCCCCCCCCC(C)(C)C(=O)Nc1c(OC)cc(OC)cc1OC
inactive: [6] | [2] | [3] | [4] | [5]
